# Assay results as given in PubChem BioAssay AID2685 (National Center for Advancing Translational Sciences (NCATS), 2010).
# Screen size: about 320,000 compounds; about 2,100 (0.66%) were called active. Another 53% or so got no clear call; they are omitted. The call rests on the fitted dose curve; in most records, active means well fitted inhibition curve with a large enough effect in the signal ratio, with a control signal flat (not every such curve was filed as active); inconclusive means small, poorly fitted or top-dose-only effect, or effect the other way, or a change in a side signal; inactive means flat fitted curve, though single readings scatter; the % refers to the signal ratio. What follows is part of a selection rich in actives, with near analogues and random picks from the rest.
# Test: qHTS Assay for Lipid Storage Modulators in Drosophila S3 Cells;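 on cell number change: cells counted by Cell Tracker Red CMTPX staining in the red channel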
# Settings: BODIPY lipid droplet fluorescence, 18-24 h, cells fed with added oleic acid; cell number change: measured here: cell count max response; series mostly up to 46.1 µM
# Procedure, shortened: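 Laser-scanning cytometry quantifies lipid droplet accumulation (500–530 nm total intensity; droplet/cell object ratio) in oleic acid-fed (400 uM added) Drosophila S3 cells treated with a concentration series. 20 uM Triacsin C defined 100% inhibition.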
# Potency means the concentration at half of the fitted maximal effect.
SMILES,Potency,cell number change [%]
Cc1c(C(=O)N2CCN(S(=O)(=O)c3cc(F)ccc3F)CC2)oc2ccccc12,inactive,-12.2
COc1ccc(OC)c(NC(=O)CCCc2ccccc2)c1,inactive,8.01
O=c1nc(/C=C/c2ccccc2C(F)(F)F)cc(C(F)(F)F)[nH]1,0.517 µM (active),-22.9
Cc1ccc(-n2c(C)cc(C(=O)COC(=O)c3ccc[nH]c3=O)c2C)cc1C,inactive,-2.22
CCC1CN(C(=O)N2CCC(C(=O)NCCc3ccc(OC)c(OC)c3)CC2)c2ccccc2O1 (stereo not given),inactive,5.9
CCOc1ccccc1N1C(=O)c2ccc(C(=O)Nc3cccnc3)cc2C1=O,inactive,–
Cc1ccc(NC(=O)c2c(C)nn(-c3ccccc3)c2Cl)c(C)c1,inactive,-13.2
Cc1ccc(OCCn2cc(Br)c(=O)[nH]c2=O)cc1,inactive,-2.4
CC(=O)Nc1ccc(C(=O)OC2CCOC2=O)cc1 (stereo not given),inactive,3.14
COc1ccc2c(C)cc(N3CCOCC3)nc2c1,4.61 µM (active),-8.65
COc1ccc(C2C3=C(CC(C)(C)CC3=O)N(CC(=O)O)C3=C2C(=O)CC(C)(C)C3)cc1OC,inactive,-17.9
CCCN1CCC(=NNc2ccc(S(N)(=O)=O)cc2[N+](=O)[O-])CC1,inactive,-0.104
O=C(CN1CCN(S(=O)(=O)c2ccccc2)CC1)Nc1ccc(Cl)c(Cl)c1,inactive,16.9
Cc1ccc(CSCCNC(=O)CSCc2ccc([N+](=O)[O-])cc2)cc1,inactive,–
CCOC(=O)C(NC(=O)c1ccc(F)cc1)(Nc1nnc(C)s1)C(F)(F)F (stereo not given),inactive,2.37
O=C1Nc2cc(C(=O)N3CCc4ccccc4C3)ccc2S/C1=C\c1ccccc1,0.651 µM (active),17.1
CCC(Sc1nc2ccccc2c(=O)[nH]1)C(=O)O (stereo not given),inactive,-2.97
Cc1cccc(NC(=O)NC(C)C(c2ccccc2)N2CCN(C)CC2)c1 (stereo not given),inactive,-13.4
O=C(NCCNc1nccc(C(F)(F)F)n1)c1cccc(C(F)(F)F)c1,inactive,8.97
Cc1cc(C)n(-c2ccc(Cl)c(C(=O)Nc3ccc(OC(F)(F)F)cc3)n2)n1,inactive,14.5
O=C(CCN1C(=O)S/C(=C\c2ccccc2)C1=O)NC1CCS(=O)(=O)C1 (stereo not given),inactive,-15.9
CCC1=Nc2ccccc2-c2nnc(SC)nc2O1,inactive,–
O=C(O)CCn1c(=S)oc2ccccc21,inactive,2.74
C=CCN1C(=O)C(CC(=O)NCC)SC1=Nc1ccccc1OC (stereo not given),inactive,-0.552

SMILES,Potency,cell number change [%]
Cc1ccnc(NC(=O)/C=C/c2cccs2)c1,inactive,-3.66
Nc1cnc(Br)cc1Br,inactive,-3.4
COc1ccc(/C=C2\SC(=S)N(CCC(=O)N3CCCCC3CCO)C2=O)cc1 (stereo not given),20.6 µM (active),-3.06
Cc1ccc(C(=O)Nc2ccccc2C(=O)NC(Cc2c[nH]c3ccccc23)C(=O)O)cc1 (stereo not given),inactive,14.2
COC(=O)CNC(=O)C1CCC(CNS(=O)(=O)c2cccc3nsnc23)CC1 (stereo not given),inactive,-18.8
COc1ccc(OC)c(C(=O)CSc2nnc(Cc3cccs3)n2C)c1,inactive,-18.3
COCCNc1nnc(Cc2ccc(Cl)cc2)c(=O)[nH]1,inactive,-0.278
O=C(O)c1ccc(-c2nnc(-c3cccc(Br)c3)o2)cc1,inactive,12.2
COCCNC(=O)Cn1nc(-c2ccccc2C)ccc1=O,inactive,8.76
Cc1ccc(NC(=O)c2ccc(S(=O)(=O)N3CCC(C)CC3)cc2)cc1,inactive,29.6
COc1ccc(C)cc1NC(=O)c1ccccc1NS(=O)(=O)c1ccc(Cl)s1,inactive,–
Cc1ccc(OCc2nnc(NC(=O)OCC(C)C)s2)c(C)c1,inactive,–
O=C(Nc1ccon1)c1cc2ccccc2oc1=O,inactive,11.7
O=C(N1CCCCC1)C12CC3CC(C1)CC(C(=O)N1CCCCC1)(C3)C2,inactive,5
O=C(NCCN1C(=O)S/C(=C\c2cccc(Cl)c2Cl)C1=O)C1=COCCO1,11.6 µM (active),-26.2
Cn1c(SCC(=O)N2CCN(c3ccccc3)CC2)nnc1-c1ccccc1,inactive,1.56
Cn1c(C(=O)NCC2CCCO2)cc2oc3ccccc3c21 (stereo not given),0.58 µM (active),-14.1
COc1cc(NC(=O)Cc2ccccc2)ccc1NC(=O)c1ccccc1,23.1 µM (active),5.29
COC(=O)c1sccc1S(=O)(=O)NC(C)c1cnn(-c2ccc(OC)cc2)c1C (stereo not given),inactive,19.6
Cc1ccc(SC(C)C(=O)Nc2c(C)n(C)n(-c3ccccc3)c2=O)cc1 (stereo not given),inactive,–
CC(C)(C)NCC(O)COc1c(F)cc(Br)cc1F (stereo not given),29.1 µM (active),-21.9
CN(Cc1ccccc1)S(=O)(=O)c1cccs1,inactive,5.69
O=C(COC(=O)c1cc(-c2ccccc2)nc2ccccc12)Nc1ccc2c(c1)OCO2,inactive,2.4
Cc1ccc(C(C(=O)NCc2ccc(F)cc2)N(Cc2ccco2)C(=O)c2snc(C(N)=O)c2N)o1 (stereo not given),13 µM (active),-23

SMILES,Potency,cell number change [%]
COc1ccc(-c2cc(C(=O)N3CCOCC3)no2)cc1OC,inactive,-3.96
Cc1cc(C)n(C(=O)CCCC(=O)n2nc(C)cc2C)n1,inactive,-1.02
CC(C)CCN1CC(C(=O)NC(C)C)CC1=O (stereo not given),inactive,-5.32
COc1ccc(CCNC(=O)C2CCN(c3nccc(C)n3)CC2)cc1,inactive,5.66
COc1ccc(S(=O)(=O)N2CCCCC2)cc1NCC(=O)Nc1ccc(C)cc1,inactive,-1.26
CCCCOc1ccc(NS(=O)(=O)c2ccc(-n3cnnn3)cc2)cc1,inactive,-4.72
CC(=O)NCCC(=O)Nc1ncc(S(=O)(=O)c2ccc([N+](=O)[O-])cc2)s1,inactive,18.8
Cc1ccc(/C=N/NC(=O)c2ccc(C(=O)N/N=C/c3ccc(C)s3)o2)s1,inactive,10.7
Cc1cc(OCC(=O)NCCCn2ccnc2)c2c(C)c(C)c(=O)oc2c1,13 µM (active),–
Cc1ccc[n+](/C(=C\C(=C=[N-])C#N)C(=O)c2ccc(Cl)cc2)c1,inactive,18.6
O=C(N/N=C/c1ccc2ccccc2c1)c1ccc(COc2ccc3c(c2)CCC3)o1,inactive,-8.3
CC(C)c1c(C(=O)N/N=C/c2cccc(OCc3ccc(F)cc3)c2)nnn1-c1nonc1N,inactive,11.8
COc1ccc(N2CCN(CCCNC(=O)CN3C(=O)COc4ccccc43)CC2)cc1,inactive,-22.1
COc1cc(OC)cc(-c2c(-c3cccs3)c3cc(-c4ccc(N(C)C)nc4)ccc3n2C)c1,inactive,14.6
COc1ccc(CC(=O)Nc2c3c(nn2C(C)(C)C)CS(=O)(=O)C3)cc1OC,inactive,17
O=C(CNc1ccc(F)cc1)N/N=C/c1c(O)ccc2ccccc12,inactive,-11.6
Nc1ccc(-c2nnc(-c3ccccc3)o2)cc1,18.4 µM (active),–
O=[N+]([O-])c1cccc(S(=O)(=O)N2CCCCC2)c1,inactive,2.7
COCC(=O)N1CCN(c2cccc(Cl)c2)CC1,inactive,-20.3
Cc1ccc2c(COC(=O)c3ccccc3Br)cc(=O)oc2c1,inactive,8.73
COc1ccc(CNC(=O)C2=CC(c3ccc(OC)cc3)=NS(=O)(=O)N2C)cc1,inactive,-7.78
COc1ccc(C(c2sc3nc(C)nn3c2O)N2CCc3ccccc3C2)cc1 (stereo not given),inactive,–
CCC(C)NC(=O)CSc1c2c(nc3ccccc13)CCCC2 (stereo not given),inactive,-7.84
CN(NS(=O)(=O)c1ccc(F)cc1)c1ncc(C(F)(F)F)cc1Cl,inactive,-16.4

SMILES,Potency,cell number change [%]
Cc1ccccc1C(=O)NC1CCN(CC(=O)Nc2ccccc2)CC1,inactive,-25.1
O=C(NCC1COc2ccccc2O1)c1cccc(S(=O)(=O)N2CCOCC2)c1 (stereo not given),inactive,-18
O=C(NCc1ccccc1Cl)C1CCC(=O)N(CCCN2CCCC2=O)C1 (stereo not given),inactive,-14.7
CCC(C)c1ccc(S(=O)(=O)Nc2cccnc2)cc1 (stereo not given),inactive,-23.6
CCOC(=O)CN(C(=O)COc1nc(C)cc(C)c1C#N)c1cccc(Cl)c1,inactive,6.09
CN1C(=O)/C(=C/c2cccc(Cl)c2)Sc2ccc(C(=O)N3CCCC3)cc21,inactive,–
COc1ccc(NC(=O)CC2C(=O)N(C)C(=S)N2Cc2ccc3c(c2)OCO3)cc1 (stereo not given),inactive,20
COc1ccccc1/C=N/OC(=O)c1ccc(F)cc1,inactive,3.91
CC1(c2ccccc2Cl)NC(=O)N(CC(=O)NCCC2=CCCCC2)C1=O (stereo not given),inactive,–
CC1(C)OC(=O)CC1C(=O)NCc1ccccc1 (stereo not given),1.84 µM (active),7.5
O=C(CC(c1ccccc1)c1ccccc1)NCc1cccnc1,inactive,-6.85
O=c1c2cnn(-c3ccccc3)c2ncn1Cc1ccccn1,inactive,26.2
Cc1ccccc1Cn1c(C)nc2ccccc21,10.3 µM (active),-15.1
Cc1ccsc1C(=O)NCCc1nnc2ccccn12,inactive,18.3
Cc1cc(C(=O)NN=C2C3CC4CC(C3)CC2C4)c2ccccc2n1,inactive,-7.65
Cc1cc(N=Nc2c(O)c3ccccc3[nH]c2=O)ccc1N=Nc1ccc(C(=O)N(C)C)cc1,20.6 µM (active),-11.6
COc1ccccc1NC(=O)C1CCCN(c2ncnc3c2nc2n3CCCCC2)C1 (stereo not given),inactive,-12.6
CC(C)(C)CNC(=O)[C@]1(C)CCC[C@@]2(C)C3CC[C@@]4(C)C[C@]3(CCC21)CC4=O (stereo not given in full),inactive,-13.8
COc1ccc(NC(=O)COC(=O)[C@@H]2CCCN2C(=O)c2cccs2)cc1,29.1 µM (active),7.9
CN(C)C(=O)Nc1cnc2ccccc2c1,inactive,12.4
CCOC(=O)c1cc(NC(=O)CN2CCCC2)cc(C(=O)OCC)c1,2.31 µM (active),-1.35
